Drawing on PubChem BioAssay (NCI), this text covers growth for 13 compounds.

About 83,000 compounds went through this panel and 20% of them were active in at least one assay; those are over-represented in the sample as a whole.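 The endpoint reported here, percent growth, reads 100 for growth as untreated, 0 for no net growth and -100 for all cells dead.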 Active and inactive are the calls of the source. Rule for the calls: active = growth percent below 10; inactive = the rest.

The experiment deals with UACC-62 melanoma. Kind of experiment: NCI-60 one-dose screen, 48 h (100 = growth as untreated, 0 = no growth, -100 = all killed). To be noted: 10 µM.
Consider `S=C1SCC(c2ccccc2)S1` (stereo not drawn), for which the growth was 100% (inactive).
Regarding `Nc1ncnc2[nH]c(=O)[nH]c12`, the growth is 92.3% (inactive).
For `Cc1ccc(S(=O)(=O)Oc2ccc3c4c(c(=O)oc3c2)CCCCC4)cc1`, the growth is 56.5% (inactive).
Consider `CCN(CC)CCSCCN(CC)CC`, for which the growth was 102% (inactive).
Turning to `O=C(Nc1ccccc1)Nc1cccc(-n2cc(-c3ccncc3)c(-c3ccc(O)c(Cl)c3)n2)c1`, the growth is 43.8% (inactive).
As for `O=C(Nc1cccc(-n2cc(-c3ccncc3)c(-c3ccc(O)c(Cl)c3)n2)c1)c1cccc(C(F)(F)F)c1`, the growth was 37.9% (inactive).
In the case of `O=C(CC(NC(=O)OCc1ccccc1)C(=O)OCc1ccccc1)OCc1ccccc1` (stereo not drawn), the growth was 97.2% (inactive).
The result for `COc1ccc(Oc2nc(NC3CCCC3)nc(Sc3ccc(OC)cc3)n2)cc1` reads 71.1% (inactive).
For `COc1ccc(-c2nn(-c3cccc(NC(=O)c4ccc(N5CCOCC5)c(C(F)(F)F)c4)c3)cc2-c2ccncc2)cc1Cl` the value was 74.3% (inactive); for `COc1ccc(-c2nn(-c3cccc(NC(=O)Nc4ccccc4)c3)cc2-c2ccncc2)cc1Cl`, 46.4% (inactive); for `CCCCCCCCCCCCCCCC(=O)OC1[C@@H](OC(=O)CCCCCCCCCCCCCCC)[C@@H](C(=O)N[C@@H](CCCCN)C(=O)OC)O[C@H]1n1cnc2c(=O)[nH]c(NC(=O)C(C)C)nc21` (stereo partly drawn), 111% (inactive).
For `CCc1ccc2c(c1)N(CCO)C1=C(C(=O)OC1)C2c1cc(OC)c(OC)c(OC)c1` (stereo not drawn) the value was 16.2% (inactive); for `O=S(=O)(NCCCNc1nccc(-c2c(-c3ccc(F)cc3)nc3sccn23)n1)c1ccc2ccccc2c1`, 45% (inactive).
